CHX counter: affects cycloheximide protein synthesis inhibition readout, counter-screen | max response, % | AID 2314 | hit rate 12% among 300,000 | cell reporter, cycloheximide protein synthesis inhibition counterscreen; in the data active = max response mostly above about 13%, no sharp cut-off; inactive = mostly below about 14%; note: read at 38.3 µM for the half of the compounds with a filed dose
Shiga toxin inh: Shiga toxin inhibition. hit rate 9.2% among 290,000. Vero cells, Shiga toxin protein synthesis inhibition reporter. AID 2315. inhibition, % at 38.7 µM; in the data active = inhibition mostly above about 28%, no sharp cut-off; inactive = mostly below about 43%
Lassa entry inh: Lassa virus entry inhibition; Lassa virus pseudotype entry inhibition, cell reporter; Potency, µM (top dose mostly 37.9 µM), most hits filed as inhibitors; hit rate 1.2% among 300,000; calls by dose curve; tested in HEK293 cells; note: nearly all actives have a fitted effect of over 50% in size
Pf growth 48h: inhibits P. falciparum growth in the first generation, 48 h | P. falciparum luciferase growth in erythrocytes, 48 h | Potency, µM (series often up to 28.7 µM), actives largely listed as inhibitors | hit rate 5.9% among 310,000 | AID 504832
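Luciferase-expressing P. falciparum in infected erythrocytes (2% hematocrit, 0.1% parasitemia final) in RPMI 1640/0.5% Albumax were exposed to compound for 48 hours at 37 C, 5% CO2; growth read as luminescence.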
Pf growth 96h: inhibits malaria parasite growth, 96 h; P. falciparum luciferase reporter growth, 96 h; Potency, µM (series often up to 28.7 µM), hits mostly inhibitors; hit rate 6.9% among 320,000; AID 504834
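P. falciparum expressing integrated firefly luciferase, in erythrocytes at 2% hematocrit, 0.05% parasitemia, incubated with compounds 96 h at 37 C, 5% CO2. Growth inhibition read as loss of luminescence; two-generation exposure targets delayed-death apicoplast inhibitors.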
Marburg entry inh: Marburg virus entry inhibition; Potency, µM (titrated, usually from 37.8 µM), most hits filed as inhibitors; Marburg virus pseudotyped entry inhibition, cell reporter; hit rate 1.8% among 300,000; calls by dose curve; tested in HEK293 cells
Of the large screens only hits and unclear results are named; the others gave an inactive call. An excerpt weighted towards active compounds, which were near 19% of everything screened. Unless noted, calls come from the whole dose curve; as a rule, active = well fitted inhibition curve with a large enough effect; inconclusive = small, poorly fitted or top-dose-only effect, or another doubt; inactive = no such curve, though single readings can be large or run the other way.

CCCOC(=O)c1ccc2c(c1)C(=O)N(c1ccccc1)C2=O	Pf growth 96h 11.7µM, Marburg entry inh inconclusive (no result: Pf growth 48h)
Cc1nc(-c2ccncc2)nc(NCCNc2ccc(C(F)(F)F)cn2)c1Cl	Pf growth 48h 3.7µM, Pf growth 96h 2.3µM
Cc1cc(OC(C)C(=O)NCC2CCC(C(=O)O)CC2)c2c(C)c(Cc3ccccc3)c(=O)oc2c1 (stereo unspecified)	Pf growth 48h inconclusive, Pf growth 96h 10.4µM (no result: Lassa entry inh, Marburg entry inh)
CCOC(=O)C1CCN(c2ncnc3c2cnn3-c2ccccc2)CC1	CHX counter 18 (no result: Pf growth 96h)
O=C(Cc1ccccc1[N+](=O)[O-])NNC(=O)Nc1ccc2c(c1)OCO2	Pf growth 96h inconclusive
CCOC(=O)c1c(C)n(CC(O)CN2CCOCC2)c2cc(Br)c(OC)cc12 (stereo unspecified)	none
Cc1ccc(-c2csc(NC(=O)CCNC(=O)c3ccco3)n2)cc1	CHX counter 20.2, Shiga toxin inh 43.4, Pf growth 48h inconclusive, Pf growth 96h inconclusive, Marburg entry inh inconclusive
O=S(=O)([N-]c1nc2ccccc2nc1-[n+]1ccc(CCCc2ccccc2)cc1)c1cccs1	Lassa entry inh inconclusive, Pf growth 48h 7.4µM, Pf growth 96h 5.2µM
O=C(COc1ccc(Br)cc1)N1CCN(S(=O)(=O)/C=C/c2ccccc2)CC1	Lassa entry inh inconclusive, Pf growth 48h inconclusive, Pf growth 96h 11.7µM, Marburg entry inh inconclusive
O=C(CS(=O)(=O)c1ccccc1)N1CCc2ccccc21	CHX counter 40, Shiga toxin inh 74, Pf growth 96h 0.83µM
Cc1cc(C)c(NC(=O)CSc2nncn2-c2cccnc2)c(C)c1	Pf growth 96h 12µM
Oc1c(C(Nc2nccs2)c2ccc(C(F)(F)F)cc2)ccc2cccnc12 (stereo unspecified)	Lassa entry inh inconclusive, Pf growth 48h 0.37µM, Marburg entry inh 4.5µM
Cc1cc(NCc2ccccc2)c2ccccc2n1	Pf growth 48h 3.3µM, Pf growth 96h inconclusive (no result: Lassa entry inh, Marburg entry inh)
Cc1ccc(SCC(=O)Nc2cccc(C(=O)NC(C)(C)C)c2)cc1	Lassa entry inh inconclusive
O=C(NC1CCCCC1)c1ccc(CN2CCOCC2)cc1	none
Nc1nonc1-c1noc(N2CCOCC2)n1	Marburg entry inh inconclusive
Cc1ccc(-c2c[n+](CC(=O)Nc3ccc(C)cc3C)c3n2CCC3)cc1	Pf growth 48h inconclusive, Pf growth 96h inconclusive
OCC1CCCN(C(=S)Nc2ccc(Nc3ccccc3)cc2)C1 (stereo unspecified)	CHX counter 29, Shiga toxin inh 61, Lassa entry inh inconclusive, Pf growth 96h inconclusive, Marburg entry inh inconclusive
O=C(NNc1ccccn1)c1ccccc1CC[N+](=O)[O-]	CHX counter 14, Pf growth 96h inconclusive
CCS(=O)(=O)NCc1cn2c(C)csc2n1	Marburg entry inh inconclusive
Cn1c(=O)c2c(nc3n2CC(CO)O3)n(C)c1=O (stereo unspecified)	none
Cc1ccc(C(=O)NC(=S)NCC(=O)c2ccccc2)cc1	CHX counter 17
Clc1nssc1=Nc1ccccc1	Marburg entry inh inconclusive
Cc1nn2c(N3CCN(C)CC3)c3c(nc2c1-c1ccccc1)CCCC3	Pf growth 96h 9.3µM (no result: Lassa entry inh, Marburg entry inh)
CCCN1CCc2c(sc3nc(SCC)n(-c4ccc(OC)cc4)c(=O)c23)C1	Pf growth 48h 5.9µM, Pf growth 96h 0.59µM
CC12CCC3C(CC=C4CC(O)CCC43C)C1C/C(=C\N1CCCC1)C2=O (stereo unspecified)	none (no result: Lassa entry inh, Marburg entry inh)
Cc1cc(NCC2CCCO2)n2c(nc3ccccc32)c1C#N (stereo unspecified)	Pf growth 48h inconclusive, Pf growth 96h inconclusive
COc1ccc(CCNC(=O)CC2Nc3ccccc3NC2=O)cc1OC (stereo unspecified)	Pf growth 48h inconclusive, Pf growth 96h 1.5µM
O=C(c1ccccc1)c1ccc(OCC(O)CN2CCN(S(=O)(=O)N3CCCCC3)CC2)cc1 (stereo unspecified)	Lassa entry inh inconclusive, Pf growth 96h 5.2µM (no result: Pf growth 48h)
COc1ccc(/C(O)=C2/C(=O)C(=O)N(CCN3CCOCC3)C2c2cccnc2)cc1OC (stereo unspecified)	none
COc1cc(C2C(C#N)=C(N)Oc3cc(C)oc(=O)c32)cc(OC)c1OC (stereo unspecified)	Marburg entry inh inconclusive
Cc1ccc(C)c(-c2nc3cc(N)ccc3o2)c1	Shiga toxin inh 28 (no result: Pf growth 96h)
CC1(C)N([O-])C(c2ccccc2)=C[N+](=O)C1(C)C	none
Cc1ccc(CNCCc2ccccc2F)cc1	CHX counter 14, Marburg entry inh inconclusive
CC(=O)c1ccc(NC(=O)c2noc3c2CCc2ccccc2-3)cc1	Marburg entry inh inconclusive (no result: CHX counter, Shiga toxin inh, Pf growth 48h, Pf growth 96h)
Cc1ccsc1/C=C1\CCC(C2CCCC2)C1=O (stereo unspecified)	CHX counter 44, Shiga toxin inh 106, Lassa entry inh inconclusive, Marburg entry inh 7.9µM
CC[n+]1c(/C=C(\C)OC)sc2ccccc21	none
O=C(CNc1cccc(S(=O)(=O)N2CCCCC2)c1)Nc1cccc(F)c1	Pf growth 48h 2.94µM, Pf growth 96h 2.33µM (no result: CHX counter, Shiga toxin inh)
Cc1ccccc1CC1(CO)CCCN(C(=O)CCN2CCCO2)C1 (stereo unspecified)	CHX counter 17, Shiga toxin inh 36, Pf growth 96h 2.6µM (no result: Lassa entry inh, Marburg entry inh)
O=C(NCc1ccco1)c1ccc(S(=O)(=O)N2CCCc3ccccc32)cc1	Lassa entry inh 16.4µM, Pf growth 48h inconclusive, Marburg entry inh inconclusive (no result: Pf growth 96h)
COc1ccc(OC)c(CNc2nc3ccc(C)cc3n3nnnc23)c1	none (no result: CHX counter, Shiga toxin inh, Pf growth 48h, Pf growth 96h, Marburg entry inh)
CC(=O)c1ccc(N=Nc2c(C)[nH][nH]c2=O)cc1	none (no result: CHX counter, Shiga toxin inh, Pf growth 48h, Pf growth 96h)
CS(=O)c1ccccc1-c1nc(-c2ccc(Cl)cc2)no1 (stereo unspecified)	CHX counter 48.3, Shiga toxin inh 65.9
COC(=O)c1nn(Cc2ccccc2)c(=O)c2ccccc12	none
Cc1ccc2cc3c(N)c(C(=O)Nc4c(C)[nH]c(=O)[nH]c4=O)sc3nc2c1	Pf growth 96h inconclusive
CCN(Cc1ccccc1)C(=O)CN1C(=O)COc2ccc(S(=O)(=O)N(CC)CC)cc21	none (no result: CHX counter, Shiga toxin inh, Pf growth 48h, Pf growth 96h)
COc1cccc(-n2c(C)nn(CCOc3ccccc3)c2=O)c1	none
CCn1c(=O)c(C(=O)NCCc2ccccc2)c(O)c2ccccc21	Pf growth 48h inconclusive
COc1cc(/C=N/Nc2ccccc2[N+](=O)[O-])ccc1OC(=O)c1ccccc1F	CHX counter 31, Shiga toxin inh 45, Marburg entry inh inconclusive

Source: PubChem BioAssay (National Center for Advancing Translational Sciences (NCATS))
